# PubChem BioAssay AID504942 (Broad Institute, 2011)
# Results with a measured potency or affinity are listed apart. Activity calls are given as the source filed them. How the calls were made is not given here.
# Test: HeLa cell cytotoxicity, dose response, cytotoxicity control, 48 h, plate reader, cherry-picks (AID 504942)
compound,measurement,value
N#CC1C(C#N)C2CCC1C1C2N1c1ccccc1 (stereo unspecified),outcome,inactive
